Source: ChEMBL document CHEMBL3988442, “University of Dundee, Small-Polar-MMV Screening Library” (2021)

target: AMP-activated protein kinase, AMPK (Homo sapiens) (UniProt P54646+O43741+P54619+Q9UGJ0+Q9Y478+Q13131+Q9UGI9); test: AMP-dependent Kinase enzyme assay. An in vitro enzyme assay that detects ADP turnover that is directly proportional to AMPK activity. This uses naive AMPK that is activated during the assay with MK-8722; type: functional; design: scale not given: direction of the effect not stated beside the values; conditions: 30 µM

SMILES | Percent Effect
CCN(Cc1cnn(CC)c1)Cc1c(Cl)cncc1Cl | 6.24%
CSCC(C)(O)CNS(=O)(=O)c1cccc(Cl)c1 (centres undefined) | -5.75%
COc1cccc(S(=O)(=O)N2CCCCC2CCN2CCCC2=O)c1 (centres undefined) | 5.93%
CCCN1CCC(CC(=O)NCc2cc(O)ncn2)CC1 | -4.63%
COC1CCCOC12CCN(C(=O)NCCc1cccs1)CC2 (centres undefined) | 4.16%
CN(C)C[C@@H]1CN(C(=O)c2cc(-c3ccccc3)n[nH]2)C[C@@H]1CO | -6.79%
COC(=O)c1ncccc1N1CCC(C(O)c2ccccc2)CC1 (centres undefined) | 12.8%
CC(C)C(NC(=O)C1CCCC1)c1cc(O)nc(-c2cccnc2)n1 (centres undefined) | 0.00151%
COCC(NC(=O)c1cc(NC(C)=O)ccc1Cl)c1ccnn1C (centres undefined) | -8.6%
CC(C)n1ccc(C(=O)OCC2CC(=O)N(Cc3ccccc3)C2)n1 (centres undefined) | 7.89%
O=C(NCc1nncn1C1CC1)c1ccccc1OCC1CC1 | 1.41%
CC(C)c1nc(C2CCCN2CCN2CCCCC2)no1 (centres undefined) | -7.59%
O=C(O)[C@H]1C[C@H](C(=O)NCc2ccncc2)CN(CCC(F)(F)F)C1 | -2.07%
CC1(C)OC(=O)N(CCCOc2ccc(F)cc2)C1=O | -0.642%
O=C(NCc1ccc(N2CCSCC2)cc1)NCc1cc[nH]n1 | -0.457%
Cc1nonc1CNC(=O)C(C)Oc1ccccc1F (centres undefined) | 5.55%
CC(C)c1nnc2n1CCN(Cc1cccc3c1OCCO3)C2 | 12.9%
CC(C)[C@@H]1CN(Cc2cnc3c(S(C)(=O)=O)cnn3c2)C[C@H]1N(C)C | -8.81%
Cc1noc(C)c1CC(=O)N1CCCC(n2ccnc2C)C1 (centres undefined) | -4.43%
